Source: PubChem BioAssay (NCI)
This is part of a sample that, as a whole, favours compounds with a hit. Of some 79,000 tested, about 15% had one in any assay. The source made the active and inactive calls. Rule as the data show it: active = growth inhibition above about 70%; inactive = the rest.

Assays:
[1] = NCI Yeast Anticancer Drug Screen. Data for the rad52 strain (AID 147);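 also: 0% = growth of vehicle-treated control cultures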; details: S. cerevisiae rad52 mutant growth inhibition, active compounds read high
Method in brief: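 Vehicle-treated cultures served as the reference for growth inhibition of compound-exposed yeast bearing a DNA repair mutation.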

[2] = NCI Yeast Anticancer Drug Screen. Data for the wt1 strain (AID 149);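 also: 0% = growth of vehicle-treated wt1 cultures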; details: S. cerevisiae wt1 strain (SPY 50644) growth inhibition, active compounds read high
Method in brief: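 Measured: growth of wt1 yeast under compound versus vehicle treatment, reported as inhibition.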

[3] = NCI Yeast Anticancer Drug Screen. Data for the rad50EPP+ strain (AID 151);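 also: 0% = growth of vehicle-treated control cultures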; details: S. cerevisiae rad50 mutant strain, active compounds read high
Method in brief: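 In this screen, rad50EPP+ yeast were exposed to compounds. Growth inhibition was scored against vehicle-treated controls.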

[4] = NCI Yeast Anticancer Drug Screen. Data for the mgt1 strain (AID 153); details: S. cerevisiae mgt1 mutant growth inhibition, active compounds read high
Method in brief: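 mgt1 strain exposed; growth vs vehicle control recorded as inhibition.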

[5] = NCI Yeast Anticancer Drug Screen. Data for the rad50 strain (AID 155);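 also: 0% = growth of vehicle-only cultures of the same strain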; details: S. cerevisiae rad50 strain growth inhibition, active compounds read high
Method in brief: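 Growth of the mutant yeast was measured after compound exposure and referenced to vehicle-treated cultures.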

[6] = NCI Yeast Anticancer Drug Screen. Data for the mec2-1 strain (AID 157); details: S. cerevisiae mec2-1 strain, active compounds read high
Method in brief: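 Vehicle-treated cultures served as reference for growth inhibition of compound-exposed mec2-1 yeast.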

[7] = NCI Yeast Anticancer Drug Screen. Data for the rad14 strain (AID 159);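 also: 0% = growth of vehicle-treated control cultures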; details: S. cerevisiae rad14 strain growth inhibition, active compounds read high
Method in brief: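 Here, inhibition of yeast growth was measured after compound exposure, using a strain with a genetic defect in DNA damage repair and vehicle-treated cultures as the reference.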

[8] = NCI Yeast Anticancer Drug Screen. Data for the sgs1 mgt1 strain (AID 161);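 also: 0% = growth of cultures given vehicle only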; details: S. cerevisiae sgs1 mgt1 strain, active compounds read high
Method in brief: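 Genetically altered yeast, compound exposure, growth inhibition relative to vehicle.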

[9] = NCI Yeast Anticancer Drug Screen. Data for the CLN2oe strain (AID 163);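 also: 0% = growth of vehicle-only control cultures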; details: S. cerevisiae CLN2oe strain, active compounds read high
Method in brief: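 Inhibition relative to vehicle-treated yeast is reported. Cells: strain with genetic alteration in cell-cycle control, grown with compound.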

[10] = NCI Yeast Anticancer Drug Screen. Data for the cln2 rad14 strain (AID 165);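 also: 0% = growth equal to vehicle treated cultures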; details: S. cerevisiae cln2 rad14 strain, active compounds read high
Method in brief: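 Each compound was tested on cln2 rad14 yeast. Inhibition of growth was calculated against vehicle-exposed controls.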

[11] = NCI Yeast Anticancer Drug Screen. Data for the bub3 strain (AID 167); details: S. cerevisiae bub3 mutant strain, active compounds read high
Method in brief: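 Whole-cell yeast assay. The mutant strain was incubated with compounds, and growth inhibition was determined by comparison with vehicle-treated cells.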

[12] = NCI Yeast Anticancer Drug Screen. Data for the wt2 strain (AID 169);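 also: 0% = growth of vehicle-treated yeast cultures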; details: S. cerevisiae wt2 strain growth inhibition, active compounds read high
Method in brief: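 Inhibition of yeast growth was determined after compound treatment, normalised to controls receiving only vehicle.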

[13] = NCI Yeast Anticancer Drug Screen. Data for the mlh1 strain (AID 171);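 also: 0% = growth of vehicle-treated control cultures of the same strain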; details: S. cerevisiae mlh1 strain growth inhibition, active compounds read high
Method in brief: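 Vehicle-normalised growth inhibition of a repair- or checkpoint-altered yeast strain following compound treatment.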

[14] = NCI Yeast Anticancer Drug Screen. Data for the sgs1 strain (AID 173);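 also: 0% = growth of vehicle-only control cultures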; details: S. cerevisiae sgs1 mutant, active compounds read high
Method in brief: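 Screen format: yeast with repair or checkpoint alterations, compound exposure, growth read relative to vehicle.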

[15] = NCI Yeast Anticancer Drug Screen. Data for the mlh1 rad18 strain (AID 175); details: S. cerevisiae mlh1 rad18 strain growth inhibition, active compounds read high
Method in brief: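 Vehicle-treated cultures served as the reference for growth inhibition in a yeast strain carrying DNA damage repair alterations exposed to each compound.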

[16] = NCI Yeast Anticancer Drug Screen. Data for the rad18 strain (AID 177); details: S. cerevisiae rad18 mutant growth inhibition, active compounds read high
Method in brief: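 Test articles were incubated with altered yeast defective in DNA damage repair. Results are given as inhibition of growth versus vehicle.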

[17] = at 5.0 µM (retest, dose inferred, filed as 0.5)
[18] = at 50.0 µM (retest, dose inferred, filed as 5.0)

Measured: growth inhibition

CN(CCOc1ccc(Cl)cc1)CCOc1ccc(Cl)cc1
inactive: [1]; at 1.2 µM 8% | [1]; at 3.7 µM 18% | [1]; at 11.0 µM 50% | [2]; at 1.2 µM 7% | [2]; at 3.7 µM 7% | [2]; at 11.0 µM 10% | [2]; at 33.0 µM 39% | [3]; at 1.2 µM 4% | [3]; at 3.7 µM 7% | [3]; at 11.0 µM 7% | [3]; at 33.0 µM 3% | [3]; at 100.0 µM 56% | [4]; at 1.2 µM 3% | [4]; at 3.7 µM 13% | [4]; at 11.0 µM 57% | [5]; at 1.2 µM 11% | [5]; at 3.7 µM 17% | [5]; [17] 13% | [5]; at 11.0 µM 51% | [6]; at 1.2 µM 12% | [6]; at 3.7 µM 16% | [6]; [17] 5% | [6]; at 11.0 µM 36% | [7]; at 1.2 µM 28% | [7]; at 3.7 µM 25% | [7]; at 11.0 µM 48% | [8]; [17] 25% | [9]; at 1.2 µM 20% | [9]; at 3.7 µM 18% | [9]; at 11.0 µM 50% | [10]; [17] 11% | [11]; at 1.2 µM 16% | [11]; at 3.7 µM 23% | [11]; [17] 10% | [11]; at 11.0 µM 60% | [12]; at 1.2 µM 8% | [12]; at 3.7 µM 11% | [12]; at 11.0 µM 26% | [13]; at 1.2 µM 13% | [13]; at 3.7 µM 17% | [13]; at 11.0 µM 41% | [14]; at 1.2 µM 18% | [14]; at 3.7 µM 23% | [14]; at 11.0 µM 48% | [15]; [17] 22% | [16]; at 1.2 µM 14% | [16]; at 3.7 µM 11% | [16]; at 11.0 µM 23%
active: [1]; at 33.0 µM 90% | [1]; at 100.0 µM 99% | [2]; at 100.0 µM 99% | [4]; at 33.0 µM 98% | [4]; at 100.0 µM 99% | [5]; at 33.0 µM 97% | [5]; [18] 97% | [5]; at 50.0 µM 99.2% | [5]; at 100.0 µM 99% | [6]; at 33.0 µM 93% | [6]; [18] 99% | [6]; at 50.0 µM 99.5% | [6]; at 100.0 µM 99% | [7]; at 33.0 µM 99% | [7]; at 100.0 µM 99% | [8]; [18] 99% | [8]; at 50.0 µM 99.7% | [9]; at 33.0 µM 90% | [9]; at 100.0 µM 99% | [10]; [18] 97% | [10]; at 50.0 µM 99.5% | [11]; at 33.0 µM 97% | [11]; [18] 98% | [11]; at 50.0 µM 99.6% | [11]; at 100.0 µM 97% | [12]; at 33.0 µM 89% | [12]; at 100.0 µM 99% | [13]; at 33.0 µM 98% | [13]; at 100.0 µM 99% | [14]; at 33.0 µM 98% | [14]; at 100.0 µM 99% | [15]; [18] 99% | [15]; at 50.0 µM 99.5% | [16]; at 33.0 µM 80% | [16]; at 100.0 µM 99%
